Measured values taken from PubChem BioAssay (Tox21).
Results filed as inconclusive are left out. Unmarked numbers belong to inactive results. Active and inactive are the calls of the source. Calls follow the shape of the dose curve; as a rule, active = well fitted cell-killing curve with a large enough effect in the repeat runs; inconclusive = weak or mixed curves; inactive = no such curve, though single readings can be large or run the other way.

assay: qHTS assay to identify small molecule agonists of the peroxisome proliferator-activated receptor delta (PPARd) signaling pathway - cell viability counter screen (AID 743211); conditions: PPARd-bla HEK293H viability, CellTiter-Glo luminescence, 17 h; series mostly up to 62.6 µM; also: nearly all actives have a fitted effect of over 55% in size
Excerpt: U.S. Tox21 Program National Center for Advancing Translational Sciences [NCATS] NIH Chemical Genomics Center [NCGC] U.S. Environmental Protection Agency [EPA] National Institutes of Environmental Health Sciences [NIEHS] National Toxicology Program [NTP] U.S. Food and Drug Administration [FDA] Tox21 Assay Overview: The peroxisome proliferator-activated receptors (PPARs) are lipid-activated transcription factors of the nuclear receptor superfamily with three distinct subtypes namely PPAR alpha, PPAR delta (PPARd) and PPAR gamma. All these subtypes heterodimerizes with Retinoid X receptor (RXR) and have different physiological functions. […] To identify the compounds that activate PPAR-delta signaling, GeneBLAzer PPAR delta UAS-bla HEK293H cell line (Invitrogen, Carlsbad, CA, USA) containing a beta-lactamase reporter gene under the control of an Upstream Activator Sequence (UAS) was used to screen the Tox21 compound library. The cytotoxicity of the Tox21 compound library against the PPARd-bla cell line was tested in parallel by measuring the cell viability using CellTiter-Glo assay (Promega, Madison, WI) in the same wells.
Tox21 Assay Protocol Summary: PPARd-bla cells were dispensed at 3000 cells/6uL/well in 1536-well black wall/clear bottom plates using a Multidrop Combi (Thermo Fisher Scientific, Waltham, MA) dispenser. After the assay plates were incubated at 37 C and 5% CO2 for 5 h, 23 nL of compounds dissolved in DMSO, positive controls or DMSO only was transferred to the assay plate by a Pintool station (Kalypsys, San Diego, CA). The assay plates were incubated at 37C for 17 h. After 1 uL of LiveBLAzerTM B/G FRET substrate was added using a Bioraptr Flying Reagent Dispenser (FRD) workstation (Beckman Coulter, Indianapolis, IN, USA), the plates were incubated at room temperature for 2 h, and fluorescence intensity was measured by an Envision plate reader (PerkinElmer, Shelton, CT). For cell viability readout that measures cytotoxicity, 3 ul/well of CellTiter-Glo reagent was added into the assay plates using a Bioraptr FRD. After 30 min incubation at room temperature, the luminescence intensity in the plates was measured using a ViewLux plate reader (PerkinElmer).
% is scaled to controls: 0 for no effect and ±100 for the full control effect.

Compound	outcome	activity change, negative = cytotoxicity
CCS(=O)(=O)CCn1c([N+](=O)[O-])cnc1C	inactive	
Cc1ccccc1N1CCN(CCc2nnc3n2CCCC3)CC1	inactive	
CCN(CC)C(=O)C1CN2CCc3cc(OC)c(OC)cc3C2CC1OC(C)=O (stereo not given)	inactive	
CC(C)COC(=O)COc1ccc(Cl)cc1Cl	inactive	
O=[Si]=O	inactive	
O=c1[nH]c(=O)c2ccccc2o1	inactive	
COCC(=O)Nc1c(I)c(C(=O)NCC(O)CO)c(I)c(C(=O)N(C)CC(O)CO)c1I (stereo not given)	inactive	
COC(=O)CCC(=O)O	inactive	
CCOC(=O)C(C)(C)C	inactive	
Nc1cc(S(=O)(=O)O)ccc1S(=O)(=O)O	inactive	
CC(C)c1ccccc1O	inactive	
NS(=O)(=O)c1ccc(Cl)c(S(N)(=O)=O)c1	inactive	
COc1cc(C=O)ccc1OC(=O)C(C)C	inactive	
CCC(C)(C)C1CCC(=O)CC1	inactive	
COc1ccc(NS(=O)(=O)c2ccc(N)cc2)nn1	inactive	
Cc1ccccc1OCC1CO1 (stereo not given)	inactive	
CO/N=C(/C(=O)N[C@@H]1C(=O)N2C(C(=O)O)=C(Cn3nnc(C)n3)CS[C@H]12)c1csc(N)n1	inactive	
CC(C)C(=O)c1ccccc1	inactive	
Cc1nc([N+](=O)[O-])cn1-c1ccc([N+](=O)[O-])cc1	inactive	
OCCCCCCCl	inactive	

Compound	outcome	activity change, negative = cytotoxicity
O=c1[nH]c(=O)c2[nH]c(=O)[nH]c2[nH]1		7.12% [at 13.2 µM]
CCCCC(CC)COC(=O)c1ccccc1 (stereo not given)	inactive	
O=C(O)c1c(Cl)ccc(Cl)c1Cl	inactive	
Cc1ccc2c(c1)c1c3n2CCNC3CCC1 (stereo not given)	inactive	
CCCCC(C)C(=O)O (stereo not given)	inactive	
CCCCC[Si](OCC)(OCC)OCC	inactive	
C=C(C)C(=O)OC	inactive	
C=C[Si](C)(C)O[Si](C)(C)C=C	inactive	
Cc1ccccc1C(=O)N1CC/C(=N\OS(=O)(=O)O)c2ccc(Cl)cc21	inactive	
COc1cccc2sc(N)nc12	inactive	
O=CN1CCOCC1	inactive	
Nc1ccc(S(=O)(=O)NC(=O)c2ccccc2)cc1	inactive	
NS(=O)(=O)c1cc2c(cc1Cl)NC(CC1CCCC1)NS2(=O)=O (stereo not given)	inactive	
CCCCCCCC[Si](OCC)(OCC)OCC	inactive	
CCC(=O)c1ccc(O)cc1	inactive	
NS(=O)(=O)c1ccccc1OC(F)(F)F	inactive	
C[C@H]1O[C@H](O[C@H]2[C@H](O)[C@@H](O)[C@@H](O[C@H]3[C@H](O)[C@@H](O)[C@H](O)O[C@@H]3CO)O[C@@H]2CO)[C@H](O)[C@@H](O)[C@@H]1N[C@H]1C=C(CO)[C@@H](O)[C@H](O)[C@H]1O	inactive	
CCN(Cc1cccc(S(=O)(=O)O)c1)c1ccccc1	inactive	
O=C(O)Cc1cccc(-c2cc(CCCCCCc3ccc(O[C@H]4O[C@H](CO)[C@@H](O)[C@H](O)[C@@H]4O)c(-c4cccc(CC(=O)O)c4)c3)ccc2O[C@H]2O[C@H](CO)[C@@H](O)[C@H](O)[C@@H]2O)c1		4.03% [at 0.55 µM]
Cc1cc(O)c2c(c1)C(=O)c1cccc(O)c1C2=O	inactive	
